In the supplement of paper PMC12350171:
Structures can show the parent of a compound that is named as a salt. Values without a mark were called inactive.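 Rule for the calls: active = AUC significantly below DMSO controls by Student t-fit with adjusted P under 0.01; inactive = not significantly reduced.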

What follows are molecules tested on Haemophilus parainfluenzae (assay: growth AUC normalised to DMSO control (fraction of control); higher = less growth inhibition, active = hit call of the paper). Details: 20 µM.
In short: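 Pathogens passaged twice anaerobically were inoculated at a starting OD578 of 0.01 into pre-reduced mGAM plates with drug at 20 μM and 1% DMSO, sealed with breathable membranes. Haemophilus parainfluenzae medium was supplemented with hemin and NAD. OD578 was read hourly for 24 h, with three biological replicates. Growth-curve AUC was computed by the trapezoidal rule up to the exponential-to-stationary transition and normalised to DMSO controls on the same plate.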
In the case of CC(C)NCC(O)c1ccc(O)c(O)c1 (single isomer, unassigned; (+)) [(+) Isoproterenol-(+)-bitartrate salt], the “growth AUC normalised to DMSO control” value is reported as 1.02. With C#C[C@]1(O)CC[C@H]2[C@@H]3[C@H](C)CC4=C(CCC(=O)C4)[C@H]3CC[C@@]21C [Tibolone] the “growth AUC normalised to DMSO control” value was 0.966. For Clc1ccccc1C(c1ccccc1)(c1ccccc1)n1ccnc1 [Clotrimazole], the “growth AUC normalised to DMSO control” value was 0.968. In the case of OCCN1CCN(CCCN2c3ccccc3Sc3ccc(Cl)cc32)CC1 [Perphenazine], the “growth AUC normalised to DMSO control” value is reported as 0.924. CCCC1C(=O)N2C(N(C)C)=Nc3ccc(C)cc3N2C1=O (stereo not drawn) [Azapropazone] was tested, and the “growth AUC normalised to DMSO control” value was 0.968. Cc1cc(NC(=O)C2=C(O)c3ccccc3S(=O)(=O)N2C)no1 [Isoxicam] was tested, and the “growth AUC normalised to DMSO control” value was 0.991. With CCC(=O)O[C@@H](O[P@](=O)(CCCCc1ccccc1)CC(=O)N1C[C@H](C2CCCCC2)C[C@H]1C(=O)O)C(C)C [Fosinopril] the “growth AUC normalised to DMSO control” value was 1.02. With CC(=O)c1ccc(S(=O)(=O)NC(=O)NC2CCCCC2)cc1 [Acetohexamide] the “growth AUC normalised to DMSO control” value was 0.971. CC(C)/N=c1\cc2n(-c3ccc(Cl)cc3)c3ccccc3nc-2cc1Nc1ccc(Cl)cc1 [Clofazimine] was tested, and the “growth AUC normalised to DMSO control” value was 1. O=C(OCC(O)CO)c1ccccc1Nc1ccnc2cc(Cl)ccc12 (stereo not drawn) [Glafenine hydrochloride] was tested, and the “growth AUC normalised to DMSO control” value was 0.978. CCC1(c2ccccc2)C(=O)NCNC1=O [Primidone] was tested, and the “growth AUC normalised to DMSO control” value was 0.953. Cc1cccc(C)c1NC(=O)C(C)N (stereo not drawn) [Tocainide hydrochloride] was tested, and the “growth AUC normalised to DMSO control” value was 0.99. For CCc1oc2ccccc2c1C(=O)c1cc(Br)c(O)c(Br)c1 [Benzbromarone], the “growth AUC normalised to DMSO control” value was 0.987. In the case of O=C(O)CN(CCN(CC(=O)O)CC(=O)O)CCN(CC(=O)O)CC(=O)O [Pentetic acid], the “growth AUC normalised to DMSO control” value is reported as 1.02. In the case of Cc1c(NC(C)C)c(=O)n(-c2ccccc2)n1C [Isopyrin hydrochloride], the “growth AUC normalised to DMSO control” value is reported as 0.967. With CC(C)(Oc1ccc(Cl)cc1)C(=O)O [Clofibric acid] the “growth AUC normalised to DMSO control” value was 0.908. With Cc1cc(N)c2ccccc2[n+]1CCCCCCCCCC[n+]1c(C)cc(N)c2ccccc21 [Dequalinium dichloride] the “growth AUC normalised to DMSO control” value was 0.907. C=CCN1CCCC1CNC(=O)c1cc2nn[nH]c2cc1OC (stereo not drawn) [Alizapride hydrochloride] was tested, and the “growth AUC normalised to DMSO control” value was 1. For COc1ccc2c3c1O[C@H]1C[C@@H](O)C=C[C@@]31CCN(C)C2 [Galanthamine hydrobromide], the “growth AUC normalised to DMSO control” value was 0.988. With Cc1ncc(C[n+]2csc(CCO)c2C)c(N)n1 [Thiamine hydrochloride] the “growth AUC normalised to DMSO control” value was 0.964. For CN(C)CCOc1ccc(/C(=C(/CCCl)c2ccccc2)c2ccccc2)cc1 [Toremifene], the “growth AUC normalised to DMSO control” value was 0.997. For CO[C@@]1(NC(=O)Cc2cccs2)C(=O)N2C(C(=O)O)=C(COC(N)=O)CS[C@@H]21 [Cefoxitin sodium salt], the “growth AUC normalised to DMSO control” value was 0.0362 (active). Nc1nc(=O)c2nc(CNc3ccc(C(=O)N[C@@H](CCC(=O)O)C(=O)O)cc3)cnc2[nH]1 [Folic acid] was tested, and the “growth AUC normalised to DMSO control” value was 0.978. With CCCC(=O)Nc1ccc(OCC(O)CNC(C)C)c(C(C)=O)c1 (stereo not drawn) [Acebutolol hydrochloride] the “growth AUC normalised to DMSO control” value was 1.03. With Cc1cc2cc3c(C)cc(=O)oc3c(C)c2o1 [Trioxsalen] the “growth AUC normalised to DMSO control” value was 1.02. CC(CN(C)C)C(C)(O)Cc1ccc(Cl)cc1 (stereo not drawn) [Clobutinol hydrochloride] was tested, and the “growth AUC normalised to DMSO control” value was 0.963. For O=c1oc2ccccc2c(O)c1Cc1c(O)c2ccccc2oc1=O [Dicumarol], the “growth AUC normalised to DMSO control” value was 1.31. With CN(C)CC/C=C1\c2ccccc2CSc2ccccc21 [Dosulepin hydrochloride] the “growth AUC normalised to DMSO control” value was 0.865. With CN(C)CCN1C(=O)c2ccccc2N(C)c2ccccc21 [Dibenzepine hydrochloride] the “growth AUC normalised to DMSO control” value was 0.97. For CC(C(=O)O)c1ccc(N2Cc3ccccc3C2=O)cc1 (stereo not drawn) [Indoprofen], the “growth AUC normalised to DMSO control” value was 1.02. For CC[N+](CC)(CC)CCOc1cccc(OCC[N+](CC)(CC)CC)c1OCC[N+](CC)(CC)CC [Gallamine triethiodide], the “growth AUC normalised to DMSO control” value was 1.09. For CCCc1cc(C(N)=S)ccn1 [Prothionamide], the “growth AUC normalised to DMSO control” value was 1.04. For CC(C)(C#N)c1cc(Cn2cncn2)cc(C(C)(C)C#N)c1 [Anastrozole], the “growth AUC normalised to DMSO control” value was 1.1.
